Laboratory results reported in the supplement of paper PMC12350171.
Counter-ions that a name gives are not always drawn.

Experiments:
Conditions in all cases: 20 µM
[1] = system: Haemophilus parainfluenzae; assay: growth AUC normalised to DMSO control (fraction of control); higher = less growth inhibition, active = hit call of the paper
In short: (§1)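 Pathogens passaged twice anaerobically were inoculated at a starting OD578 of 0.01 into pre-reduced mGAM plates with drug at 20 μM and 1% DMSO, sealed with breathable membranes. Haemophilus parainfluenzae medium was supplemented with hemin and NAD. OD578 was read hourly for 24 h, with three biological replicates. Growth-curve AUC was computed by the trapezoidal rule up to the exponential-to-stationary transition and normalised to DMSO controls on the same plate.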

[2] = system: Salmonella enterica typhimurium; assay: as above
In short: as §1

Shigella flexneri = assay: as above
In short: as §1

Vibrio cholerae = assay: as above
In short: as §1

[3] = system: Yersinia pseudotuberculosis; assay: as above
In short: as §1

P. vulgatus RND KO = assay: growth AUC normalised to DMSO control (median) (fraction of control); higher = less growth inhibition, active = hit call of the paper
In short: (§2)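 Area under the growth curve, calculated by the trapezoidal rule up to entry into stationary phase, was normalised to vehicle wells on the same plate. Strains had been passaged twice overnight without oxygen and then grown in mGAM in 96-well plates from OD578 0.01, each with an approved-drug library compound at 20 μM in 1% DMSO. OD578 was read hourly over 24 h in an anaerobic incubator, and the median of three biological replicates is given.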

P. vulgatus WT = assay: as above
In short: as §2

[4] = system: S. enterica typhimurium WT; assay: as above
In short: as §2

[5] = system: S. enterica typhimurium tolC KO; assay: as above
In short: as §2

Measured: growth AUC normalised to DMSO control
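Throughout, for growth AUC normalised to DMSO control (median): active when median AUC fell below 0.1.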

CN(C)C(=O)Oc1ccc[n+](C)c1 [Pyridostigmine iodide]
inactive: [1] 0.994 | [2] 1 | Shigella flexneri 1.03 | Vibrio cholerae 1.02 | [3] 0.992 | P. vulgatus RND KO 1 | P. vulgatus WT 1.03 | [4] 1.01 | [5] 0.991

C[C@@H]1CN([C@H]2CC[C@](C#N)(c3ccc(F)cc3)CC2)CC[C@]1(C(=O)O)c1ccccc1 [Levocabastine hydrochloride]
inactive: [1] 1.02 | [2] 1 | Shigella flexneri 1.02 | [3] 0.997 | P. vulgatus RND KO 0.989 | P. vulgatus WT 1.05 | [4] 0.997 | [5] 1.01
active: Vibrio cholerae 0.239

C[C@]12CCC(=O)C=C1CC[C@@H]1[C@@H]2C(=O)C[C@]2(C)C(=O)CC[C@@H]12 [Adrenosterone]
inactive: [1] 1.01 | [2] 0.996 | Shigella flexneri 1.01 | Vibrio cholerae 1 | [3] 0.993 | P. vulgatus RND KO 0.986 | P. vulgatus WT 1.02 | [4] 1.01 | [5] 0.992

O=C(NCNC(=O)NC1C(=O)NC(=O)N1CO)NC1C(=O)NC(=O)N1CO (stereo not drawn) [Imidurea]
inactive: [1] 0.992 | [2] 1 | Shigella flexneri 0.995 | Vibrio cholerae 1.01 | [3] 1 | P. vulgatus RND KO 0.991 | P. vulgatus WT 1.01 | [4] 0.998 | [5] 0.996

CCn1cc(C(=O)O)c(=O)c2cc3c(cc21)OCO3 [Oxolinic acid]
inactive: P. vulgatus RND KO 0.951 | P. vulgatus WT 0.922
active: [1] 0.0639 | [2] 0.0132 | Shigella flexneri 0.0542 | Vibrio cholerae 0.0353 | [3] 0.0367 | [4] 0.0291 | [5] 0.0105

Nc1ccncc1 [Dalfampridine]
inactive: P. vulgatus RND KO 1 | P. vulgatus WT 1.03 | [4] 1.02 | [5] 0.995

CCN(CC)CCOC(=O)C(O)(c1ccccc1)c1ccccc1 [Benactyzine hydrochloride]
inactive: P. vulgatus RND KO 0.979 | P. vulgatus WT 0.997 | [4] 1.01 | [5] 1
